# Compounds with a hit are over-represented: about 3.9% of the library has one in this group of screens.
# GDH-TPI counter-1 = inhibits GDH-TPI coupling enzymes, artifact for Mtb FBA screen. 1.2% of 360,000 active. inhibition, % at 4.8 µM. AID 588335. GDH-TPI coupled enzyme counterscreen, NADH absorbance; in the data active = inhibition above about 30%
# BH1578 lux ind = quorum light induction in luxS cqsA deficient V. cholerae. V. cholerae BH1578 lux reporter, luminescence, 6 h. activation, % at 18.7 µM. 0.16% of 350,000 active. AID 588436; in the data active = activation mostly above about 9.7%, no sharp cut-off
# CCHF vOTU inh = blocks the CCHF virus ovarian tumor domain protease; CCHFV vOTU protease, Pep-AMC fluorescence; inhibition, % at 11.5 µM; 0.55% of 370,000 active; in the data active = inhibition above about 30%
# FBA Mtb inh = Mtb fructose-bisphosphate aldolase inhibition; purified M. tuberculosis FBA, fluorescence read-out; inhibition, % at 1 µM; 2.3% of 360,000 active; AID 588726
# Target sequence (P9WQA3 whole entry, looked up): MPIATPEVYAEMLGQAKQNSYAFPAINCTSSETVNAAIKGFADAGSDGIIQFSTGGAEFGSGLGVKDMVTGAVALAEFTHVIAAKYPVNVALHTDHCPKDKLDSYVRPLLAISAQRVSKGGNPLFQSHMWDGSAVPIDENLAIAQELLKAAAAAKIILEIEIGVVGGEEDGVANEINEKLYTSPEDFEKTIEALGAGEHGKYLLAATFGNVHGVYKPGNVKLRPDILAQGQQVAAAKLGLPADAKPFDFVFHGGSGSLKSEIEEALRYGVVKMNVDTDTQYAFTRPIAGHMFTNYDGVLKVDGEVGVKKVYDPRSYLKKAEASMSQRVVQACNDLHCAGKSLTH
# Mtb FBA confirm = Mtb FBA inhibition, confirmed. shares compounds with FBA Mtb inh. purified M. tuberculosis FBA, fluorescence read-out. inhibition, % at 1 µM. 78% of 5,600 active
# GDH-TPI counter-2 = inhibits GDH-TPI coupling enzymes, flagging Mtb FBA hits; AID 652141; 81% of 5,600 active; inhibition, % at 1 µM; shares compounds with FBA Mtb inh; GDH-TPI coupled enzyme counterscreen, fluorescence; in the data active = inhibition above about 10%
# GDH-TPI DR = counter-screen for M. tuberculosis FBA inhibitors: GDH-TPI dose response; shares compounds with FBA Mtb inh; 79% of 170 active; AID 652145; GDH-TPI coupled enzyme assay, fluorescence, artifact counterscreen; IC50, µM; call rule not given here
# Numbers stand for hits; - = inactive; . = no result shown; + = active, no number. Rule as the data show it, unless noted: active = inhibition above about 27%; inactive = the rest.
SMILES,GDH-TPI counter-1,BH1578 lux ind,CCHF vOTU inh,FBA Mtb inh,Mtb FBA confirm,GDH-TPI counter-2,others
Cc1cc(OCC(=O)N[C@@H](CSCc2ccccc2)C(=O)O)c2c(C)c(C)c(=O)oc2c1,-,-,-,62,78,68,
Nn1c(SCC(=O)Nc2nnc(-c3ccccc3)o2)nnc1C1CC1,-,-,-,44.9,-,-,
Cc1ccc(OCC(=O)Nc2ccc(O)c(C(=O)O)c2)cc1C,-,-,-,71.5,+,+,
COc1ccc(CCN(C)C(=O)c2cc(=O)c3ccccc3o2)cc1OC,-,-,-,50,-,-,
CC(=O)OCC1OC(n2ccc3ccccc32)C(OC(C)=O)C(OC(C)=O)C1OC(C)=O (stereo not given),-,-,-,-,.,.,
O=C(Nc1ncc2c(n1)-c1ccccc1CC2)c1ccccc1,-,.,-,-,.,.,
COc1ncccc1-c1nnn(-c2ccc(Cl)nc2)n1,-,-,-,27,+,+,
COc1ccc(-c2nnc(-c3ccccc3)o2)cc1OC,-,-,-,31,149,107,
O=C(c1ccccc1F)N(Cc1cccnc1)Cc1cc2cc3c(cc2[nH]c1=O)OCCO3,-,-,-,-,.,.,
CC(C)(CNC(=O)c1cc(-c2ccc(Cl)s2)nc2ccccc12)N1CCOCC1,-,-,-,62,-,-,GDH-TPI DR=2.9
CCCn1c(N2CCN(CC(=O)NCc3cccs3)CC2)nc2ccccc21,-,-,-,-,.,.,
CN(CCNC(=O)c1cc2c(=O)n(C)c3ccccc3c2n1C)Cc1ccccc1,-,-,-,-,.,.,
Cc1c(C)c2ccc(OC(C)C(=O)NCc3ccccn3)cc2oc1=O (stereo not given),-,-,-,86.6,154.5,121.2,
O=C(N/N=C/c1ccccc1F)c1cc2c(ccc3ccccc32)o1,-,-,-,30.3,54.4,35.7,
CNc1nc(-c2ccccc2)c2sccc2n1,-,-,-,78,-,-,
COc1ccc2oc(C(=O)OCC(=O)NC3CC3)c(C)c2c1,-,-,-,44,+,+,
Cc1nn(C)c(C)c1NC(=O)CCl,-,-,-,-,.,.,
O=C(NNC(=O)c1nn(-c2ccc(F)cc2)ccc1=O)c1ccc(Cl)cc1,-,-,-,-,.,.,
COc1ccc2[nH]c3c(=O)n(Cc4ccc(C(=O)N5CCCCCC5)cc4)c(=S)[nH]c3c2c1,-,-,-,-,.,.,
CCC(=O)Nn1cnc2c(c1=O)C1(CCCCC1)Cc1ccccc1-2,-,-,-,-,.,.,
Cc1cccn2c(=O)c3cc(C(=O)NCCCn4ccnc4)n(C)c3nc12,-,-,-,59,77,53,
O=C(c1cc(-c2ccc(Cl)s2)nc2ccccc12)N1CCCC1,-,-,-,58,155,144,
S=c1[nH]cc(-c2ccccc2)[nH]1,-,-,-,53.1,60.0,59.8,
CC(C)C[C@H]1CN([C@@H](CC(C)C)CN2CCC[C@H]2CN2C(=O)C(=O)NC[C@@H]2Cc2ccc(O)cc2)C(=O)C(=O)N1CCc1ccccc1,.,.,-,.,.,.,
CCOC(=O)c1nn(-c2ccc(Cl)cc2)c2nc(CC)c(C#N)c(=O)n12,-,-,-,37,-,-,
SMILES,GDH-TPI counter-1,BH1578 lux ind,CCHF vOTU inh,FBA Mtb inh,Mtb FBA confirm,GDH-TPI counter-2,others
O=S1(=O)N[C@@H](Cc2ccccc2)COc2cccc(N3CCSCC3)c21,.,.,-,.,.,.,
COc1ccc(CCNc2nc(=O)[nH]nc2C)cc1OC,-,-,-,-,.,.,
COc1ccc(/C=N/NC(=O)c2ccc(Cl)c(S(N)(=O)=O)c2)cc1OCC(N)=O,-,-,-,-,.,.,
CCOc1ccc(-c2cccc(NC(=O)c3ccco3)c2)nn1,-,-,-,-,.,.,
Cc1oc2c(c(C)cc3oc(=O)c(CC(=O)NCC(=O)NCC(=O)O)c(C)c32)c1C,-,-,-,-,.,.,
Cc1cccc(NC(=S)NC(NC(=O)c2ccco2)C(Cl)(Cl)Cl)c1 (stereo not given),-,-,-,74,89,95,
CCNc1nc(Oc2ccc(C#N)cc2)cc(C(F)(F)F)n1,-,-,-,56,131,88,
CN1CCN(NC(=O)c2cc(-c3ccccn3)nc3ccccc23)CC1,-,-,-,-,.,.,
Cc1cc(=O)oc2cc(OC(C)C(=O)N3CCOCC3)c(Cl)cc12 (stereo not given),-,-,-,-,.,.,
O=C(CCn1cccc1)NCc1ccccc1,-,-,-,-,.,.,
CCOC(=O)C1(Cc2ccc(OC)cc2)CCN(C(=O)C2=CCCC2)CC1,-,-,-,-,.,.,
CCC1CCCCN1CCCNC(=O)C1CCN(S(=O)(=O)N2CCCCC2)CC1 (stereo not given),-,-,-,-,.,.,
COc1cc2[nH]c(C(=O)NCC3CCCO3)cc2c(OC)c1OC (stereo not given),-,-,-,32,+,+,
O=c1oc2ccccc2cc1-c1ccccc1,-,-,-,31,-,-,GDH-TPI DR=5.2
CCCCc1cc(=O)oc2cc(C)cc(OCC(=O)NCc3ccncc3)c12,-,-,-,81.1,139.1,108.1,
Cc1c(C)c2ccc(OCC(=O)N[C@@H](Cc3c[nH]c4ccccc34)C(=O)O)cc2oc1=O,-,-,-,-,.,.,
O=C(COC(=O)CNC(=O)c1ccc(Br)o1)Nc1ccccc1OC(F)F,-,-,-,-,.,.,
O=C(CN1CCOCC1)NN=Cc1ccc([N+](=O)[O-])o1,-,-,-,-,.,.,
CCC(C)(C)n1nnnc1CN1CCC(NC(=O)c2ccc(Br)cc2)CC1,-,-,-,33,-,-,
COc1ccc(-c2ccc(C(=O)O)c(=O)[nH]2)cc1,-,-,-,71,106,81,
N#C/C(=C\c1c(Oc2ccccc2Cl)nc2ccccn2c1=O)C(=O)NC1CCS(=O)(=O)C1 (stereo not given),-,-,-,-,.,.,
Cc1coc2c1c(C)cc1oc(=O)c(CC(=O)NCCCCCC(=O)O)c(C)c12,-,-,-,62,+,175,
Cc1cc(C)c2nc(-c3ccccn3)cc(C(=O)NCc3cc(C)n(C)n3)c2c1,-,-,-,75.5,67.6,52.8,
CCOC(=O)c1sc2cccc(F)c2c1N,-,-,-,103,+,198,
COc1cc2c3c(c1)C(C)=CC(C)(C)N3C(=O)C2=O,-,-,-,29,-,-,
SMILES,GDH-TPI counter-1,BH1578 lux ind,CCHF vOTU inh,FBA Mtb inh,Mtb FBA confirm,GDH-TPI counter-2,others
O=C(Oc1ccccc1C(=S)N1CCOCC1)c1ccc([N+](=O)[O-])cc1[N+](=O)[O-],-,-,-,-,.,.,
COc1ccc2c(COC(=O)[C@H](C)NS(=O)(=O)c3ccccc3F)cc(=O)oc2c1,-,-,-,109,+,153,
O=C(c1cccc([N+](=O)[O-])c1)C12CN3CN(CN(C3)C1)C2,-,-,-,-,.,.,
CCC(C)(C)n1nnnc1C(c1cc2cc3c(cc2[nH]c1=O)OCO3)N1CCN(C)CC1 (stereo not given),-,-,-,59,32,28,
CCC(C)[C@H](NC(=O)OC(C)(C)C)C(=O)N/N=C/c1ccc2cc(OC)ccc2n1 (stereo not given in full),-,-,-,33,+,181,
CCOC(=O)C1CCN(C(=O)NC23CC4CC(CC(C4)C2)C3)CC1,-,-,-,-,.,.,

# Screens from PubChem BioAssay.
